Data as given in PubChem BioAssay (NCI).
Compounds without any hit were thinned out: in the full panel of roughly 83,000, 20% have a hit.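 In brief: 96-well plates, 48 h treatment, single concentration, percent growth endpoint.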 Values without a mark were called inactive. Activity calls are given as the source filed them. The calls were made as follows: active = growth percent below 10; inactive = the rest.

System: HL-60(TB) leukemia
Assay: NCI-60 one-dose screen, 48 h (100 = growth as untreated, 0 = no growth, -100 = all killed)
Conditions: 10 µM unless noted

For `CN1CCN(c2ccc(NC(=O)c3cncnc3Nc3ccc(OCc4cccc(F)c4)c(Cl)c3)cc2)CC1`, which growth is on record?
Its growth is 66.9%.

With `COc1cc(/C=C/C(=O)c2cccs2)ccc1OCc1ccc(Cl)nc1` as the compound, how does the growth read?
Its growth is 72.6%.

How did the growth turn out when `COc1ccc(CN2c3ccccc3CCc3ccccc32)cc1F` was run?
Its growth is -25.7% (active).

For `COc1ccc(-c2cn(Cc3cc4ccccc4s3)nn2)cc1OCCN1CCCCC1`, which growth is on record?
Its growth is 77%.

For `CN1CCC(=C(c2ccccc2)c2ccccc2)C(c2ccccc2)C1` (stereo not given), which growth is on record?
Its growth is 88%.

Which growth does the source give for `Clc1ccc2c(N3CCN(c4ccnc(NC5CCCCC5)n4)CC3)ccnc2c1` here?
Its growth is -13.8% (active).

`Clc1ccc2c(c1)N(CCCN1CCCC1)c1ccccc1S2` was tested. Which growth did it give?
Its growth is 17.1%.

Which growth does the source give for `CCCCOC(=O)/C=C\C(=O)NC(N)=O` here?
Its growth is 56.8%.

How did the growth turn out when `O=C(OC1CCCC1)c1ccccc1Cl` was run?
Its growth is 99.2%.

For `COc1cc(/C=C2\CCCC3=C2N=C2SC(C)=CN2C3c2cc(OC)c(OC)c(OC)c2)cc(OC)c1OC` (stereo not given), which growth is on record?
Its growth is -11.9% (active).

Which growth does the source give for `CC(=O)OC1CCC2(C)C(=CC3C4CCC(=O)C4(C)CCC32)C1` (stereo not given) here?
The growth was 91%.

How did the growth turn out when `Cc1ccc2[nH]cc(-c3nc(-c4cn(C)c5ncccc45)cs3)c2c1` was run?
Its growth is 63.7%.

Which growth does the source give for `COc1ccc(Cn2cc3c(c2-c2ccccc2)CC(C)(C)c2cnoc2-3)cc1` here?
The growth was 16.7%.

Which growth does the source give for `O=C(O)c1ccccc1Oc1cc(-c2ccco2)nc(OCCN2CCOCC2)n1` here?
Its growth is 105%.

Which growth does the source give for `C=CC(=O)NCc1cccc(Nc2ncc(Br)c(NCCCNC(=O)C3CCC3)n2)c1` here?
Its growth is -50% (active).

Which growth does the source give for `CC(=O)Nc1ccc(O)c(C)c1` here?
The growth was 104%.

`Cc1cc(N2CCOCC2)nc(N(CCNc2ccnc3cc(Cl)ccc23)Cc2cccs2)n1` was tested. Which growth did it give?
Its growth is -63.2% (active).

For `NC(=O)c1nc2c([nH]c1=O)CCCC2`, which growth is on record?
The growth was 101%.

With `COc1cc(C(=O)Nc2cc(OC)c3ccn(C)c3c2)cc2c1C[C@]1(C)CC[C@@H](O)C(C)(C)[C@H]1O2` as the compound, how does the growth read?
Its growth is 1.14% (active).

For `CC(=O)O[C@H]1C[C@@]2(C)[C@@H](C[C@@H](O)[C@H]3[C@@]4(C)CC[C@H](N5CCCC5)[C@@H](C)[C@@H]4CC[C@@]32C)/C1=C(\CCC=C(C)C)C(=O)O`, which growth is on record?
Its growth is -74.3% (active).

For `COC(=O)CC(=O)C(=O)OC`, which growth is on record?
The growth was 100%.

With `COc1cc(C(=O)C(=O)c2cc(OC)c(O)c(OC)c2)cc(OC)c1O` as the compound, how does the growth read?
Its growth is 99.7%.

For `O=C(Nc1ccc2ccccc2c1)c1cc2ccccc2cc1O`, which growth is on record?
Its growth is 79.7%.

For `CCCCCCCCCCCCOC(=N)N(C)C`, which growth is on record?
Its growth is 91.9%.

Which growth does the source give for `O=C1CC(c2ccccc2)Cc2nc3ccc(Br)cc3cc21` (stereo not given) here?
Its growth is -28.4% (active).

For `COc1ccccc1/C=N\Nc1ccc([N+](=O)[O-])cn1`, which growth is on record?
The growth was 89.5%.

With `CC(C)(C)OC(=O)CN1CCc2c(sc3ncnc(N4CCN(c5ccc(F)cc5)CC4)c23)C1` as the compound, how does the growth read?
Its growth is 99.5%.

With `Cc1ccc2c(n1)C(=O)C(Oc1ccc(F)cc1)=CC2=O` as the compound, how does the growth read?
Its growth is 54%.

For `COc1ccc(-c2nn(C(=O)NCCN(C)C)cc2-c2ccncc2)cc1Cl`, which growth is on record?
The growth was 10.2%.

For `CN(C)CCCN1c2ccccc2Sc2ccc(C(F)(F)F)cc21`, which growth is on record?
Its growth is 0.95% (active).

`N=C(N)c1ccc(-c2ccc(-c3ccc(Cl)cc3Cl)o2)nc1` was tested. Which growth did it give?
Its growth is -26.7% (active).

`CCOc1ccc(Nc2nc(-c3ccc4c(c3)NC(=O)CO4)cs2)cc1` was tested. Which growth did it give?
The growth was 66.9%.

`COc1cc(-c2nc(SCCC(C)C)nc(Nc3ccc(F)cc3)c2C#N)cc(OC)c1OC` was tested. Which growth did it give?
Its growth is 84.9%.

How did the growth turn out when `CN(C)CCCN1c2ccccc2CCc2ccccc21` was run?
Its growth is 91.4%.

Which growth does the source give for `COc1ccc(C(=O)/C=C/c2cc(-c3ccc(OC)c(OC)c3)n[nH]2)cc1OC` here?
The growth was -25.4% (active).

How did the growth turn out when `Nc1nc(N(Cc2ccccc2)c2ccccc2)c2cn[nH]c2n1` was run?
The growth was 32.8%.

`CC(C)C/C(=N\NC(=O)c1ccncc1)c1cc(Cl)ccc1O` was tested. Which growth did it give?
Its growth is -32.3% (active).

For `CCCOC(=O)Nc1nc2ccc(SCC(C)C)cc2s1`, which growth is on record?
Its growth is 15.9%.

`O=C1c2ccc3c4c(ccc(c24)C(=O)N1CCCNCc1ccccc1Cl)C(=O)N(CCCNCc1ccccc1Cl)C3=O` was tested. Which growth did it give?
The growth was -55.9% (active).

`CCOC(=O)c1c[nH][nH]c1=O` was tested. Which growth did it give?
Its growth is 110%.

`Cc1cc(Cl)c2ccc(N(C)C)cc2n1` was tested. Which growth did it give?
Its growth is 93.6%.

With `O=C(c1ccc(F)cc1)C1CCN(CCn2c(=O)[nH]c3ccccc3c2=O)CC1` as the compound, how does the growth read?
Its growth is 97.3%.

`O=C(Nc1ncc(Cc2ccccc2)s1)c1ccc2c(c1)OCCCO2` was tested. Which growth did it give?
Its growth is 11.8%.

How did the growth turn out when `CC(=O)c1cc(C(=O)c2ccc3c(c2)Sc2ccccc2N3)c2cc(C)ccn12` was run?
Its growth is 2.96% (active).

`O=C1C(Cl)=C(SC2=NCCN2)C(=O)c2ccccc21` was tested. Which growth did it give?
Its growth is 81.4%.

For `C=C1C(=O)O[C@H]2[C@H]1CC/C(COC(=O)CCCCCCCCC(=O)OC/C1=C/CC[C@@]3(C)O[C@H]3[C@H]3OC(=O)C(=C)[C@@H]3CC1)=C\CC[C@@]1(C)O[C@@H]21`, which growth is on record?
Its growth is -32.8% (active).

`O=C(Nc1ncc(Cc2ccccc2Cl)s1)c1cccs1` was tested. Which growth did it give?
The growth was 58.5%.

For `CCC(C)C(N)C(=O)NC(CC(N)=O)C(=O)NC(CC(C)C)C(=O)NC(CCCCN)C(=O)NC(C)C(=O)NC(CC(C)C)C(=O)NC(C)C(=O)NC(C)C(=O)NC(CC(C)C)C(=O)NC(C)C(=O)NC(CCCCN)C(=O)NC(CCCCN)C(=O)NC(C(=O)NC(CC(C)C)C(N)=O)C(C)CC` (stereo not given), which growth is on record?
The growth was 56.1%.

For `Nc1nc(Cl)cc(NCc2ccc(CNc3cc(Cl)nc(N)n3)cc2)n1`, which growth is on record?
The growth was 78.7%.

With `O=C(/C=C/c1ccc(Cl)cc1)c1ccccc1` as the compound, how does the growth read?
The growth was 99.9%.

How did the growth turn out when `COCCOC(=O)NC(=O)Nc1ccc(C(=O)c2ccc(Cl)cc2)cc1` was run?
The growth was -13.3% (active).

How did the growth turn out when `CCOC(=O)c1nc(Nc2ccc(C(C)=O)cc2)sc1C` was run?
The growth was 95.5%.

With `CC1=CC(C)(C)Nc2ccc(Cc3ccc4c(c3)C(C)=CC(C)(C)N4)cc21` as the compound, how does the growth read?
The growth was 122%.

How did the growth turn out when `O=C(O)COc1ccc([N+](=O)[O-])cc1Cl` was run?
Its growth is 108%.

How did the growth turn out when `CCOc1ccc(/C=N/NC(=O)c2cccc3ccccc23)cc1OCC` was run?
The growth was 100%.

How did the growth turn out when `O=c1ccn(C2CCCO2)c(=O)[nH]1` (stereo not given) was run?
The growth was 111%.

How did the growth turn out when `CCCCCCCCCCCCCCCCCCOc1ccc(CC(=O)OCC[N+]2(C)CCCCC2)cc1` was run?
The growth was 83.4%.

With `Clc1ccc2c(NC3CCC(NC4CCCCC4)CC3)ccnc2c1` (stereo not given) as the compound, how does the growth read?
Its growth is 67.3%.

Which growth does the source give for `CCCc1cc(NC)nc(S(=O)(=O)CC)n1` here?
The growth was 127%.

`C#Cc1cccc(NC(=O)C2CCCN(C(=O)CCl)C2)c1` (stereo not given) was tested. Which growth did it give?
The growth was 34% [8.25 µM].

`CC(=O)[C@H]1CC[C@]2(C)[C@@H]1CC[C@@H]1[C@@]3(C)CC(CCC#N)(CCC#N)C(=O)C(C)(C)[C@@H]3CC[C@]12C` was tested. Which growth did it give?
The growth was 103%.

`CC1(C)[C@@H](O[C@@H]2OC[C@@H](O[C@@H]3O[C@H](CO)[C@@H](O)[C@H](O)[C@H]3O[C@@H]3OC[C@@H](O)[C@H](O)[C@H]3O)[C@H](O)[C@H]2O[C@@H]2O[C@H](CO)[C@@H](O)[C@H](O)[C@H]2O)CC[C@]2(C)[C@H]3CC[C@]45OC[C@@]6(CC[C@](C)(C=O)C[C@H]64)[C@H](O)C[C@@]5(C)[C@]3(C)CC[C@@H]12` was tested. Which growth did it give?
The growth was -58.6% (active).

For `C=CCn1ccc(=O)nc1SC`, which growth is on record?
The growth was 96.4%.

How did the growth turn out when `O=S(=O)(O)c1cccc(Nc2ccc3ccccc3c2)c1` was run?
The growth was 89.9%.

For `COc1ccc(C2NC(=O)C(C#N)c3c2sc2c(F)cccc32)c(OC)c1` (stereo not given), which growth is on record?
The growth was 56.9%.

Which growth does the source give for `COc1ccc(C2=NNC(c3sc(Cl)nc3Cl)C2)cc1` (stereo not given) here?
The growth was 85.8%.

`CCOC(=O)c1c(C)n2c(=O)cc(C)c3c(OC(C)=O)c(OC(C)=O)cc1c32` was tested. Which growth did it give?
Its growth is 0.923% (active).

Which growth does the source give for `C=C(C)[C@@H]1C[C@@H]2Cc3ccc(Cl)c(C)c3N1O2` here?
The growth was 3.4% (active).

With `O=C(CSc1nc2ccccc2c(=O)n1-c1ccccc1)Nc1ccc(C(=O)/C=C/c2ccc(Cl)cc2)cc1` as the compound, how does the growth read?
Its growth is 99%.

With `CCCC(=O)Oc1ccc2ccccc2c1` as the compound, how does the growth read?
The growth was 98.5%.

How did the growth turn out when `O=C(COc1cccc(/C=C2\Oc3ccccc3C2=O)c1)c1ccc([N+](=O)[O-])cc1` was run?
Its growth is 83.7%.

For `NS(=O)(=O)c1ccc(CCn2c(SCC(=O)N/N=C/c3cc4ccccc4[nH]3)nc3ccccc3c2=O)cc1`, which growth is on record?
The growth was 35.2%.

With `CN(C)c1ccc(C(=S)c2ccc(N(C)C)cc2)cc1` as the compound, how does the growth read?
Its growth is 62.8%.

`COc1ccc(-c2cc(NC(=O)Nc3ccc4ncsc4c3)no2)cc1` was tested. Which growth did it give?
The growth was 90.8%.

How did the growth turn out when `COc1ccc(-c2nc3ccc(Cc4ccc5nc(-c6ccc(OC)cc6)[nH]c5c4)cc3[nH]2)cc1` was run?
Its growth is 9.66% (active).

Which growth does the source give for `CCCCNCCCN(CCCC)CCCNCCCC` here?
Its growth is 98.5%.

`O=[N+]([O-])c1ccc(N/N=C/c2cccc3ccccc23)nc1` was tested. Which growth did it give?
Its growth is 26.4%.

For `OCCN(CCO)C(=S)S`, which growth is on record?
The growth was 104%.

For `O=C(COCc1c(-c2ccccc2)no[n+]1[O-])Nc1ccc(C(=O)/C=C/c2ccc3c(c2)OCO3)cc1`, which growth is on record?
Its growth is 88.7%.

Which growth does the source give for `COc1ccc2nc(NC(=O)c3cc(-c4ccc(F)cc4)n4nc(-c5ccccc5)cc4n3)sc2c1` here?
The growth was 98.7%.

`O=c1nc(-c2ccccc2)c2cc(-c3ccc(N4CCOCC4)cc3)ccc2[nH]1` was tested. Which growth did it give?
The growth was 63.5%.

`CSc1ccc(N=C=C(c2ccccc2)c2ccccc2)cc1` was tested. Which growth did it give?
Its growth is 79.8%.

With `COc1cc(OC)c(Cl)cc1N` as the compound, how does the growth read?
The growth was 131%.

With `C=C1C(=O)O[C@H]2[C@H]1CC/C(COC(=O)c1cc3cc(F)ccc3[nH]1)=C\CC[C@@]1(C)O[C@@H]21` as the compound, how does the growth read?
Its growth is -32.6% (active).

How did the growth turn out when `C=C(C)[C@@H]1CC[C@]2(CO)CC[C@]3(C)[C@H](CC[C@@H]4[C@@](C)(CCCN)[C@H](C(=C)C)CC[C@]43C)[C@@H]12` was run?
Its growth is -54.7% (active).
